Source: PubChem BioAssay (NCATS)
Results filed as inconclusive are left out. Activity calls are given as the source filed them. Unless noted, calls follow the shape of the dose curve; as a rule, active = well fitted curve in the direction sought with a large enough effect; inconclusive = small, poorly fitted or top-dose-only effect, or another doubt; inactive = no such curve, though single readings can be large; an effect the other way counts as inactive or inconclusive.

Tests used:
[1] = Validation screen for small molecules that induce genotoxicity in human embryonic kidney (HEK293T) cells expressing luciferase-tagged ELG1 (AID 493106); conditions: luminescence; series mostly up to 46.1 µM; also: 0% is about no effect
Procedure, shortened: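 Reporter-gene quantitative HTS in HEK293T cells carrying luciferase-tagged ELG1, whose level climbs under genotoxic stress. Compound exposure lasts 16 hr at 37 °C before luciferase detection.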

[2] = molecular target: ATPase family AAA domain-containing protein 5 (Homo sapiens) (UniProt Q96QE3); experiment: Validation screen for small molecules that inhibit ELG1-dependent DNA repair in human embryonic kidney (HEK293T) cells expressing luciferase-tagged ELG1 (AID 493107); conditions: HEK293T ELG1-luciferase level, luminescence, 5-fluorouridine co-treatment, 16 h; series mostly up to 46.1 µM; also: nearly all actives have a fitted effect of over 70% in size; also: potency is read from the fitted curve at half-maximal effect
ATPase family AAA domain-containing protein 5 (Homo sapiens), sequence (Q96QE3 whole entry, looked up, the tested form may be a part): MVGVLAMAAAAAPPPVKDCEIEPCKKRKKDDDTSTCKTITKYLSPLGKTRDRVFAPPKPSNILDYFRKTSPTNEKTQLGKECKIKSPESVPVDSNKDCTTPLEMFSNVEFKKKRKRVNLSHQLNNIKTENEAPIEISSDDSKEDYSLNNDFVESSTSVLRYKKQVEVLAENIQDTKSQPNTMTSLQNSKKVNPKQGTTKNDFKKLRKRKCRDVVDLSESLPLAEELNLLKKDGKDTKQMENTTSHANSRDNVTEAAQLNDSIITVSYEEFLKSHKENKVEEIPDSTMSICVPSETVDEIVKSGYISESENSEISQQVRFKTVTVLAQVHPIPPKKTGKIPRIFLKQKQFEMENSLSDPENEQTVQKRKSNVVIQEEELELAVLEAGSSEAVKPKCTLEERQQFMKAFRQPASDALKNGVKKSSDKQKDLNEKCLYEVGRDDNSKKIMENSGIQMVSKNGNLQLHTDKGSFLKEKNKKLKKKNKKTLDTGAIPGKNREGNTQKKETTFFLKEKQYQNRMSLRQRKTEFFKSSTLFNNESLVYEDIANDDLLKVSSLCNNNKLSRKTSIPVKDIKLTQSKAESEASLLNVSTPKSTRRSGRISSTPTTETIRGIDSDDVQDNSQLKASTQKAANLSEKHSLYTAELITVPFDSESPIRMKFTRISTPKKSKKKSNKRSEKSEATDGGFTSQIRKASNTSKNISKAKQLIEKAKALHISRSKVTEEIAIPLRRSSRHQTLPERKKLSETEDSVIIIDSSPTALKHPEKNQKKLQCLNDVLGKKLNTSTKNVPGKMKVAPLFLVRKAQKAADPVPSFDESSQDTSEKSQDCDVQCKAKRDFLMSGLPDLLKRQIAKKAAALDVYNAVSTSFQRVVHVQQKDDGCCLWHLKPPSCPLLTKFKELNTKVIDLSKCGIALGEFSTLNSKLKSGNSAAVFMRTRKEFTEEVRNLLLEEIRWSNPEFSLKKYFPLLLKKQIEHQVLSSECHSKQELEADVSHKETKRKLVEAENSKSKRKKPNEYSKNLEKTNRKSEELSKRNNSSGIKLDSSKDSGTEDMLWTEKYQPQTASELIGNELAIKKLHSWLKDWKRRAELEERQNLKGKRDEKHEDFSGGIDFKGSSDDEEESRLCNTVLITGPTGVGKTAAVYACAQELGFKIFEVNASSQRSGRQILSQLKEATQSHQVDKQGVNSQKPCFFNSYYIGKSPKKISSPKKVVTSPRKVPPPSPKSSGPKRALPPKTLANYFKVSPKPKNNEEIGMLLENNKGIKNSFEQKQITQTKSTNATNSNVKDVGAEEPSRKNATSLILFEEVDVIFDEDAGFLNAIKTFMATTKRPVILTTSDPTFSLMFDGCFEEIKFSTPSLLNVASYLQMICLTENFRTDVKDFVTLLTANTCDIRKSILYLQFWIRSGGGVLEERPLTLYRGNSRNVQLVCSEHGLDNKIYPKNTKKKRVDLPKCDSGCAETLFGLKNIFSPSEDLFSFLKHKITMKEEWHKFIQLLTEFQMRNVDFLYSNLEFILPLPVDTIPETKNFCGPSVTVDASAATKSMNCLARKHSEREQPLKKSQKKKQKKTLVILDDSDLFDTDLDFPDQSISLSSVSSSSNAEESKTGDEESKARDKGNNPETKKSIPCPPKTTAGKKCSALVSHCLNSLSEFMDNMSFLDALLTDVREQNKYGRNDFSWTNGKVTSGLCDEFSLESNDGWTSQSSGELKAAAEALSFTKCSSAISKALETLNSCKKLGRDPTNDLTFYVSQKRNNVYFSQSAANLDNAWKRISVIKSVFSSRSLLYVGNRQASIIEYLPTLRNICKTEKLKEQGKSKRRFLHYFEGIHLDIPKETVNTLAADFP
Procedure, shortened: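 Quantitative HTS in HEK293T cells carrying luciferase-tagged ELG1, stimulated with 5-fluorouridine alongside compound for 16 hr. Loss of luciferase signal marks inhibition of ELG1 response.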

[3] = Nrf2 qHTS screen for inhibitors: Validation (AID 493153; active = well fitted inhibition curve with a large enough effect in the main read-out, with a control signal flat, not every such curve was filed as active; also: potency is read from the fitted curve at half-maximal effect); conditions: A549 ARE-Fluc reporter, 18-24 h; Potency: luciferase luminescence; viability change: measured here: cytotoxicity max response; luciferase luminescence, at 46.1 µM (top of the series)
Procedure, shortened: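 Dose-response validation uses reporter A549 cells with firefly luciferase under an antioxidant response element. Compounds stay on cells 18-24 h at 37°C, and luminescence indicates Nrf2-driven transcription.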

[4] = qHTS for Inhibitors of Cell Surface uPA Generation: Validation Assay (AID 493164); conditions: mouse cells, plasminogen activation; series mostly up to 38.3 µM;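 also: RAW 264.7 macrophage cells exposed to compound for 18 h; 0% is about no effect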
Procedure, shortened: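 RAW 264.7, 4000 cells/well, o/n plating; cpd 7-pt 1:5 dilution 2.45 nM–38.3 uM final; 18 h, 37 C/5% CO2; ATP-Lite, 5 s luminescence exposure.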

[5] = molecular target: Galactokinase (Homo sapiens) (UniProt P51570); experiment: qHTS Validation Assay for Inhibitors of Human Galactokinase (GALK) (AID 493189); conditions: purified human GALK enzyme activity, qHTS 7-point titration; series mostly up to 57.5 µM; also: 0% is about no effect
Galactokinase (Homo sapiens), sequence (P51570 whole entry, looked up): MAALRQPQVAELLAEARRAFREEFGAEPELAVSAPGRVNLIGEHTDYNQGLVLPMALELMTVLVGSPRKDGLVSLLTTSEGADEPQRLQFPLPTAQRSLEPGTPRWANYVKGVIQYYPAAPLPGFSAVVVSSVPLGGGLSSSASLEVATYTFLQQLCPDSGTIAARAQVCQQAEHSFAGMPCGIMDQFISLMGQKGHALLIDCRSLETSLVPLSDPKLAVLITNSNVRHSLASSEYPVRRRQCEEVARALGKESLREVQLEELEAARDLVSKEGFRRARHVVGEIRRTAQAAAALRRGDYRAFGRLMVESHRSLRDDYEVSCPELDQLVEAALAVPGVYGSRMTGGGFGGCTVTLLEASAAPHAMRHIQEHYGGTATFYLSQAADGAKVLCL
Procedure, shortened: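 Enzyme activity is inferred from ATP consumption: human GALK phosphorylates galactose (100 uM) using 35 uM ATP for 1 h at room temperature, and luciferase-based Kinase-Glo Plus reports unconsumed ATP.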

[6] = molecular target: phosphoglycerate mutase (Leishmania major) (UniProt Q4Q090); experiment: qHTS Validation Assay to Find Inhibitors of Phosphoglycerate Mutase (AID 504548); conditions: biochemical enzyme activity; series mostly up to 57.5 µM; also: % is scaled to controls: 0 for no effect and ±100 for the full control effect
Procedure, shortened: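 Luminescent end-point read-out via Kinase-GloPlus after a 10-minute development. Reaction: 1.25nM Leishmania major PGAM with substrate and compound, 45 minutes at room temperature in TEA buffer (pH 7.6) with MgCl2 and Tween-20.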

[7] = qHTS for Inhibitors of ATXN expression: Validation of Cytotoxic Assay (AID 588349); conditions: cytotoxicity counter-screen for ATXN expression inhibitors, cell viability; series mostly up to 57.1 µM;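 also: cells exposed to compound for 72 hr; % is scaled to controls: 0 for no effect and ±100 for the full control effect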
Procedure, shortened: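 HEK293, compound dose series, 72 hr / 37 degrees C; viability via CellTiter Glo (intracellular ATP).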

[8] = qHTS for Inhibitors of ATXN expression: Validation (AID 588378); conditions: cell-based ATXN2 expression reporter assay, luminescence; series mostly up to 57.1 µM; also: % is scaled to controls: 0 for no effect and ±100 for the full control effect; nearly all actives have a fitted effect of over 75% in size
Procedure, shortened: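 After a 2 h attachment and 24 h compound incubation, HEK293-ATXN2-FFLuc wells are read for fluorescence at 405 nm excitation/525 nm emission as a viability measure, then for Bright-Glo luminescence reflecting ATXN2 expression.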

[9] = molecular target: Glucocorticoid receptor (Homo sapiens) (UniProt P04150); experiment: qHTS assay for small molecule agonists of glucocorticoid receptor signaling (AID 588532; active = well fitted curve in the direction sought with a large enough effect in the signal ratio, with a control signal flat; the % refers to the signal ratio; also: potency is read from the fitted curve at half-maximal effect;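 as to activation: 100% = dexamethasone at 0.1 µM and 0% = DMSO only wells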); conditions: HeLa MMTV-bla, beta-lactamase ratio, agonist, 18 h; activation: stronger effect = higher value, percent of dexamethasone control, DMSO zero
Procedure, shortened: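 Quantitative HTS using CellSensor MMTV-bla HeLa cells in charcoal/dextran-treated serum; compounds tested up to 92 uM. After 18 h at 37 C, CCF4 dye reported reporter induction.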

[10] = molecular target: Thyrotropin-releasing hormone receptor (Homo sapiens) (UniProt P34981); experiment: qHTS for Small Molecule Agonists and Allosteric Enhancers of Human TRH Receptor: Validation Screen for Agonists (AID 493127;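 active = calcium activation more than 3 SD above the typical response in the agonist read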;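 also: intracellular calcium rise by fluo-8 fluorescence before TRH EC20 addition; 0% is about no effect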); conditions: TRH receptor agonist cell assay; at 2 µM; stronger effect = higher value
Thyrotropin-releasing hormone receptor (Homo sapiens), sequence (P34981 whole entry, looked up): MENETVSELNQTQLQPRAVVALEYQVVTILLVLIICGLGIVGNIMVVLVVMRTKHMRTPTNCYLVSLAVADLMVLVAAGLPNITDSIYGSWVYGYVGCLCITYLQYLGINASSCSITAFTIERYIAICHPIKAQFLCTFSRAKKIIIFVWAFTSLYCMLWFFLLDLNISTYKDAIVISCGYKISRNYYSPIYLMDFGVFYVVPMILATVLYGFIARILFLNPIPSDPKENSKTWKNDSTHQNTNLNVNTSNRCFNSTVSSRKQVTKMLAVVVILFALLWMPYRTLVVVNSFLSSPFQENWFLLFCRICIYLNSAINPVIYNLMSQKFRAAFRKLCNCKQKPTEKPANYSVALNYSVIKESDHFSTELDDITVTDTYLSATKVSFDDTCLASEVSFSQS
Procedure, shortened: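 Gq-coupled calcium mobilization in TRHR cells after compound addition, monitored kinetically with fluo-8 dye on an FDSS reader.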

[11] = Validation screen for small molecules that induce DNA re-replication in SW480 colon adenocarcinoma cells (AID 504364); conditions: DNA re-replication phenotype (high-content imaging); series mostly up to 46.1 µM; also: 0% is about no effect
Procedure, shortened: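 Cells are treated 48 hr with test compound, stained 40 min with Hoechst at 37 C, and scanned for nuclear fluorescence; compounds inducing re-replication increase nuclei with elevated intensity.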

[12] = molecular target: Phosphoglycerate kinase, glycosomal (Trypanosoma brucei brucei) (UniProt P07378); experiment: qHTS Validation Assay to Find Inhibitors of Phosphoglycerate Kinase (AID 504547); conditions: enzymatic PGK inhibition, coupled luminescence read-out; series mostly up to 57.5 µM;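 also: control wells lack PGK and mark full inhibition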
Phosphoglycerate kinase, glycosomal (Trypanosoma brucei brucei), sequence (P07378 whole entry, looked up): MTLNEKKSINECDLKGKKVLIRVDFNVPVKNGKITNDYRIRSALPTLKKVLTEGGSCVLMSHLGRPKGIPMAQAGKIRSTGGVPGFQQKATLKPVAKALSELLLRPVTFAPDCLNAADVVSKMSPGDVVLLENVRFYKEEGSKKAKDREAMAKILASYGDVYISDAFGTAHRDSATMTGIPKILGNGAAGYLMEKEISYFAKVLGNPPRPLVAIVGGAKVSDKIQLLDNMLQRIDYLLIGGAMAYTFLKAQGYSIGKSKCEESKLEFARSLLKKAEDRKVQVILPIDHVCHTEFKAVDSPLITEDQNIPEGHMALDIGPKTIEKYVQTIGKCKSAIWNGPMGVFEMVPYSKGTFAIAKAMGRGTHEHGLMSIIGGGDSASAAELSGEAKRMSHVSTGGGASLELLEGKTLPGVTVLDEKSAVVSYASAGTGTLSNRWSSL
Procedure, shortened: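 Inhibition of the enzyme is judged by a Kinase-Glo Plus luminescent signal following a one-hour incubation at room temperature. Because 1,3-BPG is unstable, it is made in situ by GAPDH at 100nM final; no-PGK wells define the baseline.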

[13] = molecular target: Ubiquitin carboxyl-terminal hydrolase 1 (Homo sapiens) (UniProt O94782); experiment: Inhibitors of USP1/UAF1: Pilot qHTS (AID 504865); conditions: purified USP1/UAF1, Ub-rhodamine cleavage fluorescence; series mostly up to 114 µM;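 also: rhodamine fluorescence freed from ubiquitin-rhodamine substrate followed over time; top concentration of the series differs between compounds; % is scaled to controls: 0 for no effect and ±100 for the full control effect; nearly all actives have a fitted effect of over 35% in size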
Ubiquitin carboxyl-terminal hydrolase 1 (Homo sapiens), sequence (O94782 whole entry, looked up): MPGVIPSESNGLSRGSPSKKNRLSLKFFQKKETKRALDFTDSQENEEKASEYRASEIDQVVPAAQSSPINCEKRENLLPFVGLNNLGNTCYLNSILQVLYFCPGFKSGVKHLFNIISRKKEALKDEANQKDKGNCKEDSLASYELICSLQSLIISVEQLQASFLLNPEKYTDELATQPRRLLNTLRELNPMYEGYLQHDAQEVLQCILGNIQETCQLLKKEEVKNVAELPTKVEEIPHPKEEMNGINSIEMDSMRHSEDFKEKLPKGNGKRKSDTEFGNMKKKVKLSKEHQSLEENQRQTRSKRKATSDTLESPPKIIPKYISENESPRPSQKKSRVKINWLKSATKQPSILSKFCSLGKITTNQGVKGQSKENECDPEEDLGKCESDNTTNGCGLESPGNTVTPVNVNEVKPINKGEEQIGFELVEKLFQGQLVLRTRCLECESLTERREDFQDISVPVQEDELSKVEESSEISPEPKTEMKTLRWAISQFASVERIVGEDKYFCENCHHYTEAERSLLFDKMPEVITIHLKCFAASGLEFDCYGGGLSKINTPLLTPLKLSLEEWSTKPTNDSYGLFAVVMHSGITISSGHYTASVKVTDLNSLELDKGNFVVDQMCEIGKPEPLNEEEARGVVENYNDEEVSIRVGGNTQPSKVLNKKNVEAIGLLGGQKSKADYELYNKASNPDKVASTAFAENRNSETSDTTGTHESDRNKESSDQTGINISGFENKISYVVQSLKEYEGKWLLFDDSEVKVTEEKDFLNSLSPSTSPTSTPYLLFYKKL
Procedure, shortened: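 Enzyme-free wells gave the negative control, while test wells held 1nM USP1/UAF1 preincubated with compound for 15 min at room temperature. Ub-Rho at 150nM final started the reaction, and fluorescence at 480/540 nm was recorded kinetically.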

[14] = molecular target: Peptidyl-prolyl cis-trans isomerase NIMA-interacting 1 (Homo sapiens) (UniProt Q13526); experiment: qHTS Validation Assay to Find Inhibitors of Pin1 (AID 504536; active = well fitted inhibition curve with a large enough effect in the polarisation, with a control signal flat, not every such curve was filed as active; the % refers to the polarisation;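 also: 0% = full Pin1 enzyme wells and -100% = no-enzyme wells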); conditions: Pin1 fluorescence polarization peptide binding assay; series mostly up to 57.5 µM
Peptidyl-prolyl cis-trans isomerase NIMA-interacting 1 (Homo sapiens), sequence (Q13526 whole entry, looked up): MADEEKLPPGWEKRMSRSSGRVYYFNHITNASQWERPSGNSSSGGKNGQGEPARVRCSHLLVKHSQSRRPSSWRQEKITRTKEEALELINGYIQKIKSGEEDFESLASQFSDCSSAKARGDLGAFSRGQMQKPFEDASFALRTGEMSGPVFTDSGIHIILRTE
Procedure, shortened: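 Fluorescence polarization competition: compounds (titration) displace HiFluor-488-labeled Pin1-1b peptide from Pin1 (0.3 uM final) in pH 7.5 HEPES buffer with DTT, 10 min at room temperature; %Activity normalized to no-enzyme wells, curves fitted.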

[15] = molecular target: Estrogen receptor (Homo sapiens) (UniProt P03372); experiment: qHTS assay for small molecule antagonists of estrogen receptor alpha signaling (AID 588513; active = well fitted curve in the direction sought with a large enough effect in the signal ratio, with a control signal flat, not every such curve was filed as active; the % refers to the signal ratio; also: % is scaled to controls: 0 for no effect and ±100 for the full control effect); conditions: ER-alpha-UAS-bla HEK293, beta-lactamase ratio, antagonist mode; series mostly up to 76.9 µM
Estrogen receptor (Homo sapiens), sequence (P03372 whole entry, looked up): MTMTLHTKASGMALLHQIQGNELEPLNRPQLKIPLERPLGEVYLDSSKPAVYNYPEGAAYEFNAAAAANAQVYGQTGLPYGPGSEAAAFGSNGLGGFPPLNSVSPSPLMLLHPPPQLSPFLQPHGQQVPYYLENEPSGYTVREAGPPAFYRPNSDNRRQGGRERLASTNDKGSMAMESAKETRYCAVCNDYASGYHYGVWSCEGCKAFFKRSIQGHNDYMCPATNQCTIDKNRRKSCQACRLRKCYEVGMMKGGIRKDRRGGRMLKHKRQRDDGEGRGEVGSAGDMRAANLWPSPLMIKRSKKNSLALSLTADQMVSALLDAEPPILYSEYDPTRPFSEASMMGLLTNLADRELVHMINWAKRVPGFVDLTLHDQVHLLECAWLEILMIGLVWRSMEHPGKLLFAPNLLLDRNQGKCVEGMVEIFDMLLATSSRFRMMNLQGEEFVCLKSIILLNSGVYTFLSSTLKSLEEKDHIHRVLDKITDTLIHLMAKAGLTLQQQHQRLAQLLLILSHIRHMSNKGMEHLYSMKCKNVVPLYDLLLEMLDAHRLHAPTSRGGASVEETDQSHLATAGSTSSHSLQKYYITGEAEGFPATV
Procedure, shortened: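 Antagonist-mode qHTS in ER-alpha-UAS-bla HEK 293 cells: compound titration, 0.5nM estradiol for 18 h, CCF4 fluorescence, Hill-derived IC50.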

[16] = molecular target: Estrogen receptor (Homo sapiens) (UniProt P03372); experiment: qHTS assay for small molecule agonists of estrogen receptor alpha signaling (AID 588514; calls by dose curve;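 also: 0% = vehicle only and 100% = reference agonist; nearly all actives have a fitted effect of over 70% in size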); conditions: ER-alpha-UAS-bla HEK293, beta-lactamase ratio, 18 h; series mostly up to 76.8 µM
Procedure, shortened: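 Reporter-gene assay. […] controls beta-lactamase in HEK 293 GripTite cells; after 18 hrs with compound, CCF4 substrate is added for 2 hrs and fluorescence is read.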

COC(=O)[C@H]1[C@H]2C[C@@H]3c4[nH]c5cc(OC)ccc5c4CCN3C[C@H]2C[C@@H](OC(=O)c2cc(OC)c(OC)c(OC)c2)[C@@H]1OC
active: Potency [2] 11.6 µM
inactive: Potency [1] | Potency [3] | outcome [4] | outcome [5] | outcome [6] | Potency [7] | Potency [8] | activation [9] 4.47%
-13.6%: viability change [3]

CCCOc1ccccc1-c1nc2n[nH]nc2c(=O)[nH]1
inactive: Potency [1] | Potency [2] | activation [10] -3.25% | Potency [3] | outcome [4] | outcome [5] | outcome [11] | outcome [12] | outcome [6] | Potency [13] | Potency [7] | Potency [8]
-11.3%: viability change [3]

CO[C@@]1(NC(=O)CSCC#N)C(=O)N2C(C(=O)O)=C(CSc3nnnn3C)CS[C@@H]21
inactive: Potency [1] | Potency [2] | activation [10] 1.44% | Potency [3] | outcome [4] | outcome [5] | outcome [11] | outcome [12] | outcome [6] | Potency [13] | Potency [7] | Potency [8]
1.13%: viability change [3]

Brc1c(NC2=NCCN2)ccc2nccnc12
-1.27%: viability change [3]
inactive: Potency [1] | Potency [2] | Potency [3] | outcome [4] | outcome [5] | outcome [11] | outcome [14] | outcome [12] | outcome [6] | Potency [13] | Potency [7] | Potency [8]

CC(=O)OC(C)C[N+](C)(C)C (stereo not given)
2.56%: viability change [3]
inactive: Potency [1] | Potency [2] | Potency [3] | outcome [4] | outcome [5] | outcome [11] | outcome [14] | outcome [6] | Potency [13] | Potency [7] | Potency [8]

C[C@]12C=CC(=O)C=C1CC[C@H]1[C@@H]3C[C@@H](O)[C@](O)(C(=O)CO)[C@@]3(C)C[C@H](O)[C@@]12F
-4.26%: viability change [3]
active: Potency [3] 0.082 µM | Potency [9] 0.112 µM
inactive: Potency [1] | Potency [2] | outcome [4] | outcome [5] | outcome [11] | outcome [14] | outcome [6] | Potency [13] | Potency [7] | Potency [8] | outcome [15] | Potency [16]

COCCOC(=O)C1=C(C)NC(C)=C(C(=O)OC(C)C)C1c1cccc([N+](=O)[O-])c1 (stereo not given)
inactive: Potency [1] | activation [10] -5.81% | Potency [3] | outcome [4] | outcome [5] | outcome [11] | outcome [14] | outcome [6] | Potency [13] | Potency [8]
0.126%: viability change [3]
active: Potency [2] 11.6 µM

O=C(O)CN(CCOCCOCCN(CC(=O)O)CC(=O)O)CC(=O)O
inactive: Potency [1] | Potency [2] | Potency [3] | outcome [4] | outcome [5] | outcome [11] | outcome [14] | outcome [12] | outcome [6] | Potency [13] | Potency [7] | Potency [8]
3.82%: viability change [3]

NC(=O)c1ncn([C@@H]2O[C@H](CO)[C@@H](O)[C@H]2O)c1O
2.79%: viability change [3]
inactive: Potency [1] | Potency [2] | activation [10] 1.12% | Potency [3] | outcome [4] | outcome [5] | outcome [11] | outcome [12] | outcome [6] | Potency [13] | Potency [7] | Potency [8]

O=C1NCN(c2ccccc2)C12CCN(CCCC(c1ccc(F)cc1)c1ccc(F)cc1)CC2
inactive: Potency [1] | activation [10] 0.75% | outcome [4] | outcome [5] | outcome [11] | outcome [14] | outcome [6] | Potency [7] | Potency [8]
active: Potency [2] 25.9 µM

COc1cc2c(cc1OC)-c1cc(=Nc3c(C)cc(C)cc3C)n(C)c(=O)n1CC2
inactive: Potency [1] | activation [10] -6.75% | Potency [3] | outcome [4] | outcome [5] | outcome [11] | outcome [12] | outcome [6] | Potency [7] | Potency [8]
-6.02%: viability change [3]
active: Potency [2] 13 µM

NC(N)=NC(=O)Cc1c(Cl)cccc1Cl
inactive: Potency [1] | Potency [2] | activation [10] 1.44% | outcome [4] | outcome [5] | outcome [11] | outcome [14] | outcome [12] | outcome [6] | Potency [13] | Potency [7] | Potency [8]

CC(=O)Nc1nnc(S(N)(=O)=O)s1
inactive: Potency [1] | Potency [2] | activation [10] 1.38% | Potency [3] | outcome [4] | outcome [5] | outcome [11] | outcome [14] | outcome [6] | Potency [13] | Potency [7] | Potency [8] | outcome [15] | Potency [16]
3.35%: viability change [3]

NS(=O)(=O)c1cc2c(cc1Cl)NC(C1CC3C=CC1C3)NS2(=O)=O (stereo not given)
inactive: Potency [1] | Potency [2] | activation [10] -0.25% | Potency [3] | outcome [4] | outcome [5] | outcome [11] | outcome [12] | outcome [6] | Potency [13] | Potency [7] | Potency [8]
12.8%: viability change [3]

CN1CCN(C2=Nc3ccccc3Oc3ccc(Cl)cc32)CC1
inactive: Potency [1] | Potency [2] | Potency [3] | outcome [4] | outcome [5] | outcome [11] | outcome [14] | outcome [12] | outcome [6] | Potency [13] | Potency [7]
-14.3%: viability change [3]

CC1=NS(=O)(=O)c2cc(Cl)ccc2N1
3.36%: viability change [3]
inactive: Potency [1] | Potency [2] | Potency [3] | outcome [4] | outcome [5] | outcome [11] | outcome [14] | outcome [6] | Potency [13] | Potency [7] | Potency [8]
